Screening data deposited in PubChem BioAssay by National Center for Advancing Translational Sciences (NCATS).
Hits are enriched below; roughly 2.4% of the tested compounds scored in any of these assays.
POLK inh = inhibitors of human DNA polymerase kappa. Q9UBT6. purified Pol kappa, fluorescent DNA synthesis assay, 10 min. Potency, µM (titrated, usually from 107 µM), for inactives: top-dose activity, negative = inhibition, usual class: inhibitors. hit rate 0.53% among 400,000; note: % is set by controls: 0 for no effect and ±100 for the full control effect
Target sequence (Q9UBT6 whole entry, looked up): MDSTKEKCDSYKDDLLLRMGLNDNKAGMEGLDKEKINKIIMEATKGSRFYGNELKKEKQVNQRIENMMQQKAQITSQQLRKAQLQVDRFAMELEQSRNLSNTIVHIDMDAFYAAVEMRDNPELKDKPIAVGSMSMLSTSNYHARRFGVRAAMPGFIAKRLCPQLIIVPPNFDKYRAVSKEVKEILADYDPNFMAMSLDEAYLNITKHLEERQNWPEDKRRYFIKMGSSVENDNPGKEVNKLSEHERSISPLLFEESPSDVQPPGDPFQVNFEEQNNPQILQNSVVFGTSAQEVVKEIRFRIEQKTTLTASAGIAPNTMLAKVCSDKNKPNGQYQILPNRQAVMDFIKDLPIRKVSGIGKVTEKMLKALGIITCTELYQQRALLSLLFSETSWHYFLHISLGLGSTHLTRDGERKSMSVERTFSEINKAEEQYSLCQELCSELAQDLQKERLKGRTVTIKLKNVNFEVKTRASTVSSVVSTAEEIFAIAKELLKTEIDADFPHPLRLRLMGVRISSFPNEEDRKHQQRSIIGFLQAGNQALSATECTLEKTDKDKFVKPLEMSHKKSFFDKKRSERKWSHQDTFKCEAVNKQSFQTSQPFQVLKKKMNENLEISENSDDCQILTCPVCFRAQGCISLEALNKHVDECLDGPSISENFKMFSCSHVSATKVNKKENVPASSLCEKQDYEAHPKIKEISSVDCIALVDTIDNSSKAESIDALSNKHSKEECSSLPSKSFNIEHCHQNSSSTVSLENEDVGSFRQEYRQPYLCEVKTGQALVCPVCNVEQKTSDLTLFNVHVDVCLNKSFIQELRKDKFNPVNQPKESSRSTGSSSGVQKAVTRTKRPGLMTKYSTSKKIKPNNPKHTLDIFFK
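Fluorescent qHTS in 1536-well format: enzyme (10 nM) and compound sat 15 min at room temperature before 50 nM substrate (final) was added. Signal taken at 0 and 10 min; no-enzyme buffer wells were negative controls.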
WRN inhibitor = blocks human WRN helicase | Potency, µM (highest dose often 114 µM), for inactives: at the top dose activity change, negative = inhibition, hits mostly inhibitors | WRN helicase unwinding, fluorescent forked duplex, kinetic | hit rate 0.46% among 360,000 | Q14191 | AID 651768; note: % is set by controls: 0 for no effect and ±100 for the full control effect; nearly all actives have a fitted effect of over 55% in size
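Fluorescence dequenching readout, ex 525 nm/em 598 nm, kinetic mode: forked duplex DNA (100 nM final) with adjacent fluorophore and quencher unwound by WRN (20 nM final) with 2 mM ATP. Compound preincubation 15 min, room temperature.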
Pol iota inh = inhibitors of human DNA polymerase iota | Q9UNA4 | Pol iota fluorescent replication assay, 10 min | Potency, µM (series often up to 115 µM), for inactives: top-dose activity, negative = inhibition, hits mostly inhibitors | hit rate 1% among 390,000 | AID 588590
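Fluorescent replication assay read twice, at 0 min and 10 min after adding 50 nM (final) substrate. Enzyme (10 nM) and compounds were first incubated 15 min at room temperature; enzyme-free buffer wells were negative controls.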
POLB inh = inhibitors of human DNA polymerase beta. P06746. Pol beta primer extension/strand displacement, fluorescence kinetic. Potency, µM (highest dose often 114 µM), for the others: at the top dose activity change, negative = inhibition, actives largely listed as inhibitors. hit rate 1.3% among 340,000; note: % is set by controls: 0 for no effect and ±100 for the full control effect
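Reaction started by 50 nM substrate onto compound-treated Pol beta (10 nM, 15 min preincubation, room temperature); plates read at 0 min and 10 min. Normalized concentration-effect data fitted by four-parameter Hill equation.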
Pol eta inh = blocks human DNA polymerase eta activity; recombinant Pol eta, fluorescent DNA replication assay; Potency, µM (doses to about 114 µM), inactives show at the top dose activity change, negative = inhibition, most hits filed as inhibitors; hit rate 1.2% among 390,000; note: % is set by controls: 0 for no effect and ±100 for the full control effect
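Pol eta (10 nM) was preincubated with compounds for 15 min at room temperature, after which fluorescent replication substrate (50 nM final) was added to start the reaction. Fluorescence was read kinetically at 0 and 10 min.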
FEN1 inhibitor = blocks human flap endonuclease 1 | Recombinant FEN1 flap cleavage, fluorescence, 15 min | P39748 | hit rate 0.35% among 390,000 | Potency, µM (doses to about 114 µM), inactives show at the highest dose activity change, negative = inhibition, actives largely listed as inhibitors | AID 588795; note: % is set by controls: 0 for no effect and ±100 for the full control effect; nearly all actives have a fitted effect of over 65% in size
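Read-out was taken twice, immediately and after 15 min, following addition of 50 nM substrate to 10 nM FEN1 that had sat with test compound for 15 min at room temperature. Curves came from a four-parameter Hill model.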
PGK validate = validation of Trypanosoma brucei phosphoglycerate kinase inhibitors. shares compounds with POLK inh. TbPGK coupled GAPDH assay, Kinase-Glo luminescence. Potency, µM (top dose mostly 57.5 µM), without a hit: at the top dose activity change, negative = inhibition, usual class: inhibitors. hit rate 79% among 500. AID 686980; note: % is set by controls: 0 for no effect and ±100 for the full control effect; nearly all actives have a fitted effect of over 65% in size
POLI cherry-pick = Confirm cherry-picked inhibitors of human polymerase iota; shares compounds with POLK inh; Pol iota primer extension, TAMRA/BHQ fluorescence; Potency, µM, hits mostly inhibitors; hit rate 77% among 1,500; AID 720496
Active calls of the source: *; ? = inconclusive; / = no result given; ! = not active in a repeat; [ ] = another dose, or the depositor's remark. Calls come from the whole dose curve; as a rule, active = well fitted curve in the direction sought with a large enough effect; inconclusive = small, poorly fitted or top-dose-only effect, or another doubt; inactive = no such curve, though single readings can be large; an effect the other way counts as inactive or inconclusive. Potency is the fitted concentration of half-maximal effect.

SMILES	POLK inh	WRN inhibitor	Pol iota inh	POLB inh	Pol eta inh	FEN1 inhibitor	PGK validate	others
CN1CCN(c2ccnc(-c3ccoc3)n2)CC1	-1%[60.1 µM]	/	/	/	/	/	/
Cc1ccccc1C(=O)O/N=C(\N)c1ccccc1	4%	-2%	25%	15%	-9%	-21%	15µM*
COc1ccc(N(C(=O)c2snc(C(N)=O)c2N)C(C(=O)NC2CCCC2)c2cccs2)cc1OC (stereo not drawn)	-18%	-15%[11.6 µM]	8.9µM*	?	?	6%	/	POLI cherry-pick=?
c1ccc(-c2noc(-c3ccncc3)n2)nc1	4%	10%	29%	28%	-12%	-2%	18µM*
COC(=O)c1sccc1NC(=O)Nc1ccc(F)cc1	0%	0%	-7%	3%	-15%	2%	13µM*
O=C(O)c1cccc(S(=O)(=O)Nc2cccc(S(=O)(=O)N3CCCC3)c2)c1	-13%	-3%	-17%	/	?	-1%	/
COc1cccc(CNC(=O)c2cccc(N3CCCS3(=O)=O)c2)c1	9%	/	42%	7%	-6%	6%	/
Cc1occc1C(=O)O/N=C(\N)c1ccccc1	3%	-1%	43%	-5%	-15%	8%	18µM*
O=C(O)c1cccc(N2C(=O)c3ccc4c5c(ccc(c35)C2=O)C(=O)N(c2cccc(C(=O)O)c2)C4=O)c1	-10%	-5%[11.6 µM]	?	?	?	?	/
CN(C)c1ccc(N/C=C/C(=O)c2ccco2)cc1	-7%	-8%	?	?	-15%	5%	10µM*
Cc1c(Cn2cnc3c(cnn3C(C)(C)C)c2=O)cccc1C(F)(F)F	9%	/	-2%	/	/	5%	/
Cc1ccc(NC(=O)CSc2nc3c(oc4ccccc43)c(=O)n2Cc2ccco2)cc1F	5%	/	3%	2%	-12%	3%	/
COc1ccc(S(=O)(=O)N2CCOCC2)cc1NC(=O)c1cccc(-n2cccc2)c1	40µM*	?	7.1µM*	/	2.5µM*	-16%	/	POLI cherry-pick=?
CCOC(=O)C1=C(C)NC(=O)CC1c1cc2c(cc1[N+](=O)[O-])OCO2 (stereo not drawn)	-39%	-8%	5%	5%	-16%	-9%	/
COC(=O)c1nn(-c2ccc3c(c2)CCN3C(C)=O)cc1O	-4%	-15%	44%	-12%	-9%	-12%	21µM*
O=C(Nc1ccccn1)c1cc2ccccc2o1	-3%	-2%[57.1 µM]	24%	1%	-6%	-13%	16µM*
CN(C)c1ccc(/C=C/c2ccc3c4ccccc4ccc3[n+]2-c2ccccc2)cc1	45µM*!	13µM*	20µM*	11µM*	22µM*	8.9µM*	29µM*
CC(=O)c1ccc2c(c1)C1C=CCC1C(C(=O)O)N2 (stereo not drawn)	3.5µM*	14µM*	1.6µM*	32µM*	1µM*	13µM*	9.2µM*
Cc1nc(SC(C)C(=O)Nc2cccc(C(F)(F)F)c2)c2c(C)c(C(=O)O)sc2n1 (stereo not drawn)	?	?	7%	?	?	?	/	POLI cherry-pick=34*
O=C(O)CCCN1C(=O)/C(=C/c2ccc(-c3nc4ccccc4s3)o2)SC1=S	50µM*	?	?	13µM*	3.2µM*	-20%	?
N#Cc1cccc(S(=O)(=O)N2CCN(c3nc(-c4cccs4)nc4ccccc34)CC2)c1	-4%	/	8%	/	/	16%	/
O=C(N=Nc1c(O)[nH]c2ccccc12)c1cccc(S(=O)(=O)Nc2ccccc2Cl)c1	-10%	-17%	3%	3%	-4%	0%	/
CC1=C/C(=C(/c2cc(C)c(O)c(Br)c2)c2ccccc2S(=O)(=O)O)C=C(Br)C1=O	?	?	?	-27%	35µM*	?	18µM*
CSc1ccc(/C=C/c2nc3ccccc3n2S(=O)(=O)c2ccc(F)c(C)c2)cc1	-7%[60.1 µM]	/	2%	13%	-20%	-18%	10µM*
Fc1cccc(CCN2CCNC[C@@H]2Cc2ccccc2)c1	-8%	-3%	?	/	11%	-17%	?
SMILES	POLK inh	WRN inhibitor	Pol iota inh	POLB inh	Pol eta inh	FEN1 inhibitor	PGK validate	others
COc1ccc(-c2cc3nc(C)cc(N)n3n2)cc1	-7%	-29%	41%	0%	-20%	-2%	9.2µM*
CN1/C(=C\C(=O)COC(=O)c2ccco2)C(C)(C)c2ccccc21	4%	-1%	25%	-19%	-15%	-12%	/
CN(C)CCCN=c1cc(-c2ccccc2)oc2ccc(Cl)cc12	-15%	-6%	-7%	-6%	-4%	?	/
Cc1ccc(NC(=O)Cn2c(=O)n(Cc3ccc4c(c3)OCO4)c(=O)c3ccc(C(=O)NC4CCCCC4)cc32)cc1	2%	/	12%	4%	-4%	0%	/
COc1ccccc1NCCC(=O)OCC(=O)NCc1ccco1	79µM*	?	6.3µM*	18µM*	5.6µM*	-11%	/	POLI cherry-pick=?
Nc1c(/C=C2/C=CC(=O)C(O)=C2)c(=O)nc2sc(CC(=O)N3CCCCC3)nn12	?	-3%	?	?	-10%	-2%	1.6µM*
O=C(NCCSCc1ccccc1Cl)C1CCN(S(=O)(=O)Cc2ccccc2)CC1	-15%	/	20%	0%	-15%	-6%	/
CC(C)(C)c1ccc(C(=O)C[n+]2ccccc2Cl)cc1	-29%	/	-26%	/	/	-13%	/
O=C(O)CC/C(=C\c1ccc(N2CCCC2)c([N+](=O)[O-])c1)c1nc2ccccc2s1	?	?	?	-8%	56µM*	?	/	POLI cherry-pick=75*
Cc1c(-n2cc(C(=O)c3cc(F)ccc3O)cc(C#N)c2=O)c(=O)n(-c2ccccc2)n1C	-2%	-23%	74%	3%	6%	-6%	/
CC(=O)c1ccc(-c2ccc(/C=C(/Sc3n[nH]c(C)n3)C(=O)O)o2)cc1	?	-11%	?	?	40µM*	50µM*	/	POLI cherry-pick=47*
COc1cc2c(ccc3cc(OC)c(OC)c(O)c32)cc1O	7.9µM*	18µM*	?	1.4µM*	3.2µM*	22µM*	1.5µM*
O=C(Nc1ccc2[nH]c(=S)sc2c1)c1ccccc1	-6%	?	138%	11%	-15%	-5%	/
CC(C)c1ccc(Cn2ccc3c4c(N)nc(NC5CC5)nc4ccc32)cc1	-14%[19.4 µM]	/	/	/	/	/	/
CSCCC(NS(=O)(=O)c1ccc(Cl)cc1)C(=O)O (stereo not drawn)	-1%	-2%	27%	-9%	-13%	-6%	/
O=C(CN1C(=O)/C(=C2\SC(=S)N(CCS(=O)(=O)O)C2=O)c2ccccc21)Nc1cccc(Br)c1	?	89µM*	?	?	?	?	15µM*
CCN(CC)C1CC(=O)N(c2cccc(C)c2)C1=O (stereo not drawn)	/	/	/	-10%	/	/	/
Cc1cc(=O)n2nc(N3CCC(C(=O)Nc4ccc(C)c(Cl)c4)CC3)sc2n1	-3%	/	9%	1%	-22%	-7%	/
COc1ccc(-n2nnc3c(=O)n(CC(=O)Nc4ccc5c(c4)OCCO5)cnc32)cc1OC	-1%	-9%[11.6 µM]	18%	?	25µM*	0%	/	POLI cherry-pick=67*
Cc1ccc(-c2nc3ccccc3[nH]2)cn1	3%	8%	26%	8%	-16%	15%	/
N/C(=N\OC(=O)c1ccccc1Cl)c1ccccn1	-1%	1%	24%	92%	1%	-15%	16µM*
